Values joined by “and” are separate entries in the source; they are usually repeats but may differ in a detail not shown here. Equal values may be shown once. Values without a mark were called inactive. Entries that show only a call come without a potency. Active and inactive are the calls of the source. Calls come from the whole dose curve; as a rule, active = well fitted activation curve with a large enough effect in the repeat runs; inconclusive = weak or mixed curves; inactive = flat fitted curve, though single readings scatter.
Target: KiSS-1 receptor (Homo sapiens) (UniProt Q969F8)
Sequence (Q969F8 whole entry, looked up): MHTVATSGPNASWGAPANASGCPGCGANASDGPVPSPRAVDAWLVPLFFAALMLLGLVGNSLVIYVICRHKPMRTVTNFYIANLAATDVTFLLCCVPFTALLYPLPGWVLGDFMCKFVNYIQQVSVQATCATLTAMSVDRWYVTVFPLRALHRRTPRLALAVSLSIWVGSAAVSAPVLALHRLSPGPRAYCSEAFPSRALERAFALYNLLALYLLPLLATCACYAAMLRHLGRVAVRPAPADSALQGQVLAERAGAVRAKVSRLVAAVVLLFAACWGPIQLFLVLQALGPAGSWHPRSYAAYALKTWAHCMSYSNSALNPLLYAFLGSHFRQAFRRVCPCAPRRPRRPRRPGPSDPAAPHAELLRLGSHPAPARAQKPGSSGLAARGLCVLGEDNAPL
Assay: Human kisspeptin (KISS1R) small molecule agonists, calcium flux assay in KISS1R-HEK293 cells (AID 1920064)
Procedure, shortened: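 Agonist activity is monitored as intracellular calcium rise in engineered HEK293 cells carrying human KISS1R. Cells are dye-loaded for 1 h at 37 C before compound addition, and fluorescence is recorded for 3 min.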
Potency is the fitted concentration of half-maximal effect.

Row | SMILES | Potency | activation
1 | CCCCOC(=O)C(=O)OCCCC | inactive | 
2 | CCCCCCCCC1CCC(=O)O1 (centres undefined) | inactive | 
3 | CC1CCC(C(C)(C)O)CC1 (centres undefined) | inactive | 
4 | COc1cccc(OC)c1O | inactive | 
5 | O=C1OC2(c3cc(Br)c(O)c(Br)c3Oc3c2cc(Br)c(O)c3Br)c2c(Cl)c(Cl)c(Cl)c(Cl)c21 | 55 µM (active) and 33.4 µM (active) | 
6 | CC(C)=CCCC(C)O (centres undefined) | inactive | 
7 | Cc1ccc2c(ccc3ccccc32)c1 | inactive | 
8 | CC(S)C(=O)NCC(=O)O (centres undefined) | inactive | 
9 | O=C(Nc1ccc([N+](=O)[O-])cc1Cl)c1cc(Cl)ccc1O | inactive | 
10 | CCC/C=C/C=O | inactive | 
11 | CCC(=O)Nc1cccc(N)c1 | inactive | 
12 | CC(C)CCCC(C)CCCC(C)CCCCC(C)CCCC(C)CCCC(C)C (centres undefined) | inactive | 
13 | COC(=O)c1cc(S(N)(=O)=O)ccc1OC | inactive | 
14 | [Cl][Eu]([Cl])[Cl] | inactive | 
15 | COC(=O)Cc1cccc2ccccc12 | inactive | 
16 | O=S(=O)(O)c1cccc(S(=O)(=O)O)c1 | inactive | 
17 | O=C(COc1ccc(Cl)cc1)N1CCN(Cc2ccc3c(c2)OCO3)CC1 | inactive | 

Row | SMILES | Potency | activation
18 | O=C1CC[C@H](C(=O)N2CCCCC2)N1 | inactive | 
19 | CCOCCOCCOCC | inactive | 
20 | Clc1ccccc1-c1nc(-c2ccncc2)no1 | inactive | 
21 | CCCCOC(O)CC (centres undefined) | inactive | 
22 | OCCc1ccccn1 | inactive | 
23 | C=CCCCCCCCCCCCCCCCC |  | 0.739% [at 6.97 µM]
24 | CCCCOCCOCCOCCCC | inactive | 
25 | Nc1ccc(N)c(Cl)c1 | inactive | 
26 | O=C1NC2NC(=O)NC2N1 (centres undefined) | inactive | 
27 | O=C1OC(=O)c2c(Cl)c(Cl)c(Cl)c(Cl)c21 | inactive | 
28 | CCN(Cc1cccc(S(=O)(=O)O)c1)c1ccccc1 | inactive | 
29 | NC(=O)c1ncn([C@@H]2O[C@H](CO)[C@@H](O)[C@H]2O)c1O | inactive | 
30 | CCc1ccc(C)nc1 | inactive | 
31 | N#CCN(CC#N)CCN(CC#N)CC#N | inactive | 
32 | CCCCCCCCCCCCCCO | inactive | 
33 | CC(=O)[O][Al][O]C(C)=O | inactive | 
34 | CCCCCCC(C)(C)C(=O)O | inactive | 

— PubChem BioAssay (Tox21)
